Compounds without any hit were thinned out: in the full panel of roughly 83,000, 20% have a hit.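 48-hour exposure, single concentration, 96-well plates; percent growth endpoint where 0 means no net growth. Active: below 10.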 The source made the active and inactive calls.
What was measured:
Assay in all cases: NCI-60 one-dose screen, 48 h (100 = growth as untreated, 0 = no growth, -100 = all killed)
Details in all cases: 10 µM unless noted
[1] = test system: NCI-H23 lung
[2] = test system: NCI-H226 lung
[3] = test system: NCI-H322M lung
[4] = test system: HOP-62 NSCLC
[5] = test system: NCI-H460 lung
[6] = test system: HOP-92 NSCLC
[7] = test system: NCI-H522 lung
[8] = test system: A549/ATCC NSCLC
[9] = test system: 786-0 renal
[10] = test system: COLO 205 colon
[11] = test system: DU-145 prostate
[12] = test system: K-562 leukemia
[13] = test system: MALME-3M melanoma
[14] = test system: MDA-MB-231 breast
[15] = test system: RXF 393 renal
[16] = test system: SF-268 CNS
[17] = test system: SF-295 CNS
[18] = test system: SF-539 CNS
[19] = test system: UACC-257 melanoma
[20] = test system: M14 melanoma

Measured: growth

CN1CCN(C(=O)CCN(C(=O)Oc2cc3c(c4ccccc24)[C@H](CCl)CN3C(=O)c2cc3cc(OCCCN4CCC4)ccc3[nH]2)[C@H]2CCSSC2)CC1
active: [1] -73.3% | [2] -17.9% | [3] -48% | [4] -77.4% | [5] 2.93% | [6] -32.1% | [7] -74.4% | [8] -61.5% | [9] -90.8% | [10] -80% | [11] -84.3% | [12] -42.9% | [13] -86.8% | [14] -89.6% | [15] -86.7% | [16] -50.4% | [17] -71% | [18] -94% | [19] -77.9% | [20] -62.5%

Cc1ccccc1NC(=O)c1cccc(NC(=O)CCl)c1
active: [7] -71.7%
inactive: [1] 52.8% | [2] 42.4% | [3] 101% | [4] 32.3% | [5] 41.6% | [6] 70% | [8] 59.1% | [9] 16.6% | [10] 76.5% | [11] 69.4% | [12] 28.1% | [13] 79.6% | [14] 49.7% | [15] 49.7% | [16] 60.1% | [17] 38.4% | [18] 51.3% | [19] 47.5% | [20] 50.5%

C=CC[n+]1cccc2c3ccccc3ccc21
active: [13] 2.38%
inactive: [1] 27.4% | [2] 58% | [3] 76.7% | [4] 44.9% | [5] 23.2% | [6] 52.3% | [7] 27.1% | [8] 28.1% | [9] 66.2% | [10] 28.4% | [11] 58.4% | [12] 27.8% | [14] 77.6% | [15] 69.7% | [16] 22.7% | [17] 21.4% | [18] 66.6% | [19] 20.9% | [20] 65.9%

Nc1nn2c(-c3cc4cc(Br)ccc4oc3=O)ccnc2c1N=Nc1ccccc1
active: [1] 1.73% | [2] -55.6% | [3] 8.62% | [4] 1.3% | [5] -28% | [6] -18.8% | [7] -51.6% | [9] -3.59% | [14] -36.8% | [15] -53% | [16] -28.4% | [17] 9.13% | [18] -84.4%
inactive: [8] 53.4% | [10] 80.2% | [11] 37.1% | [12] 83.2% | [13] 26.2% | [19] 61.8% | [20] 74.9%

COc1ccc2nc(NC(=O)c3ccc(N(C)C)cc3)sc2c1
inactive: [1] 66.2% | [2] 56.9% | [3] 64.7% | [4] 92% | [5] 65.9% | [6] 112% | [7] 67.7% | [8] 54.9% | [9] 85% | [10] 89.5% | [11] 83.4% | [12] 60.2% | [13] 72.7% | [14] 92.7% | [15] 110% | [16] 90.2% | [17] 59% | [18] 90% | [19] 80.6% | [20] 87.4%

COc1ccc(-c2cc(C(=O)N=Nc3c(O)[nH]c4ccc(Cl)cc34)c3ccccc3n2)cc1OC
inactive: [1] 92.2% | [2] 89.5% | [3] 102% | [4] 123% | [5] 111% | [6] 121% | [7] 106% | [8] 111% | [9] 106% | [10] 125% | [11] 126% | [12] 109% | [13] 105% | [14] 90.9% | [15] 104% | [16] 118% | [17] 101% | [18] 101% | [19] 115% | [20] 89.2%

O=C1Nc2cc(-c3ccc(NS(=O)(=O)c4ccc(-c5ccccc5)cc4)cc3)ccc2/C1=C/c1ccc[nH]1
inactive: [2] 66.5% | [3] 47.3% | [4] 75.9% | [6] 16.1% | [8] 10.5% | [9] 58.4% | [12] 18.8% | [13] 50% | [14] 63.9% | [16] 75.8% | [17] 30.9% | [18] 37.4% | [19] 58.9% | [20] 38%
active: [1] 4.1% | [5] 3.38% | [7] -11.8% | [10] 0.446% | [11] -11.5% | [15] -37.3%

Cc1ccc(O)cc1Nc1nc(SCCN2CCOCC2)nc2c1cnn2CC(Cl)c1ccc(Br)cc1 (stereo not given)
inactive: [1] 13.7% | [2] 27.5% | [3] 73.5% | [4] 23% | [7] 15.8% | [9] 11.1% | [10] 85.9% | [11] 29.5% | [16] 23.6% | [18] 10.7% | [19] 18.1%
active: [5] 9.59% | [6] -19.8% | [8] -9.82% | [12] -38.6% | [13] 1.03% | [14] -30.6% | [15] -24.3% | [17] -2.67% | [20] 9.14%

Cc1ccc(C2CC(c3ccc(NC(=O)Nc4ccccc4)cc3)=NN2c2ccc(S(N)(=O)=O)cc2)cc1 (stereo not given)
active: [1] -95.8% | [2] -80.4% | [3] -96.5% | [4] -72.9% | [5] -86.1% | [6] -81.3% | [7] -84% | [8] -61.4% | [9] -87.9% | [10] -66.3% | [11] -76.2% | [12] 6.16% | [13] -96.5% | [14] -90.8% | [15] -91.3% | [16] -74.5% | [17] -71.2% | [18] -99.3% | [19] -71.6% | [20] -73.2%

O=C1N/C(=N\c2nccs2)S/C1=C\c1ccc([N+](=O)[O-])cc1
active: [2] 6.47% | [5] 8.33% | [7] -1.75% | [8] 9.8% | [15] 8.41% | [18] 4.72% | [19] 8.51% | [20] 5.66%
inactive: [1] 32.7% | [3] 23.2% | [4] 37.4% | [6] 16.7% | [9] 19.7% | [10] 23.2% | [11] 39.9% | [12] 13.3% | [13] 28.4% | [14] 10.8% | [16] 19.9% | [17] 15%

Fc1cccc(CNc2nc(SCCN3CCOCC3)nc3c2cnn3CC(Cl)c2ccc(Br)cc2)c1 (stereo not given)
active: [5] 7.02% | [10] -9.76% | [12] -4.59% | [13] -19.6% | [14] 6.57% | [17] -10.5%
inactive: [1] 46.2% | [2] 27.5% | [3] 81.7% | [4] 44.9% | [6] 20.3% | [7] 36.8% | [8] 19.9% | [9] 20.9% | [11] 49.9% | [15] 29.5% | [16] 35% | [18] 10.8% | [19] 20.1% | [20] 28%

CN(C)c1nc(NCCNS(=O)(=O)c2ccc(C(=O)/C=C/c3ccccc3)cc2)nc(N2CCOCC2)n1
inactive: [1] 93.2% | [2] 82.6% | [3] 96.9% | [4] 108% | [5] 101% | [6] 94.9% | [7] 67.5% | [8] 78.8% | [9] 66.4% | [10] 105% | [11] 89.6% | [13] 99.2% | [15] 79% | [16] 74.6% | [17] 75.6% | [18] 77.1% | [19] 78.8% | [20] 84.4%
active: [12] -15.4% | [14] 7.26%

COc1ccc(NC(=O)Cn2c(/C=C/c3cccc(OC)c3)nc3ccccc3c2=O)cc1
active: [2] 1.28% | [4] -11.5% | [6] 3.74% | [9] -70.7% | [14] -30.3% | [15] -31.9% | [18] -45.7%
inactive: [1] 40.8% | [3] 42.3% | [5] 15.2% | [7] 27.3% | [8] 12.8% | [10] 71.6% | [11] 74.3% | [12] 84% | [13] 62.7% | [16] 66.1% | [17] 34.6% | [19] 81.1% | [20] 61.2%

O=C(Nc1ccc(-c2ccc3c(c2)NC(=O)/C3=C\c2ccc[nH]2)cc1)Nc1ccc(Cl)c(C(F)(F)F)c1
active: [5] 4.07% | [7] -15.1%
inactive: [1] 15.4% | [2] 65.8% | [3] 50.6% | [4] 44.1% | [6] 46.9% | [8] 18% | [9] 48.8% | [10] 15.4% | [11] 44.1% | [12] 15.2% | [13] 64.4% | [14] 72.2% | [15] 42.3% | [16] 46.3% | [17] 38.4% | [18] 44.2% | [19] 24.5% | [20] 54.8%

CCCn1c(NC(=O)c2cccc(C(N)=O)c2)nc2cc(CN3CCCCC3)ccc21
inactive: [1] 88.1% | [2] 101% | [3] 92% | [4] 95.8% | [5] 101% | [6] 84.8% | [7] 83.1% | [8] 95.7% | [10] 88.7% | [11] 103% | [12] 72.3% | [13] 98% | [14] 142% | [15] 64.5% | [16] 111% | [17] 107% | [18] 107% | [19] 113% | [20] 13.8%
active: [9] 9.97%

O=C(Nc1nc2ccc([N+](=O)[O-])cc2s1)Nc1ccc(Cl)cc1Cl
inactive: [1] 18.2% | [2] 61.1% | [3] 72.2% | [4] 39.8% | [5] 27.6% | [6] 29.1% | [7] 20.3% | [8] 55.8% | [9] 19.6% | [10] 74.7% | [11] 64.1% | [12] 24.6% | [13] 52.4% | [15] 20% | [16] 66.1% | [17] 17.2% | [18] 11.7% | [19] 60.3% | [20] 77.9%
active: [14] 1.5%

From PubChem BioAssay (NCI)
